{"source": "PubChem BioAssay (NCATS)", "note": "Records with an inconclusive call do not appear. Unmarked numbers belong to inactive results. The call rests on the fitted dose curve; in most records, active means well fitted activation curve with a large enough effect; inconclusive means small, poorly fitted or top-dose-only effect; inactive means flat fitted curve, though single readings scatter.", "data": [{"assay": "Primary redox qHTS assay for identification of artifact compounds. (AID 1845223)", "details": "Amplex Red/HRP redox cycling with DTT, fluorescence; series mostly up to 53.8 µM; redox activity (% of DA3003): at the top concentration", "source_text": "PI: Alexander Tropsha Ph.D.\nUNC Eshelman School of Pharmacy\nUniversity of North Carolina, Chapel Hill, North Carolina\nHits from high-throughput screening (HTS) of chemical libraries are often false positives due to their interference with the assay detection technology. In response to this problem, we generated the largest publicly available library of chemical liabilities and developed a free webtool to predict HTS artifacts, both of which are described herein. More specifically, we generated, curated, and integrated HTS datasets for thiol reactivity, redox activity, and luciferase (firefly and nano) activity. Using these curated datasets, we developed and validated several Quantitative Structure-Interference Relationship (QSIR) models to predict nuisance behavior. […] These models were employed for virtual profiling of the National Center for Advancing Translational Science's (NCATS) in-house library, and 256 compounds for each assay were selected for the experimental validation of nuisance behavior. The BA for these external predictions ranged from 58 to 78% for compounds within the applicability domains of the models. […] The models developed in this study, along with aggregation models previously developed by our group (SCAM Detective) were implemented in \"Liability Predictor,\" an online tool which may be used as part of chemical library design or for triaging HTS hits. Both the models and the curated datasets are publicly available at https://liability.mml.unc.edu/.\nSEQUENCE No. (e.g., 1, 2, 3, etc.); […] (e.g., Cells, Incubation, Reagent, etc.); VALUE; DESCRIPTION.\n1; Reagent; 3 uL; Amplex Red and HRP mixture.\n2; Compounds and control; 16 nL; Kalypsis pin tool (Wako USA) equipped with a 1536-well pin head. […]\n6; Detection; Fluorescence, ViewLux microplate reader, 525 nm excitation, 598 nm emission.\nNOTES (numbers refer to Sequence numbers above)\n1. 3 uL of a mixture containing Amplex Red (25 uM final concentration) and horseradish peroxidase (HRP; 250 mU/mL final concentration) in assay buffer (HBSS) was dispensed into all wells of a 1536-well assay plate (solid-bottom black plate; Greiner Bio One, Monroe, NC).\n2. A Wako Pin-tool (Wako Automation, Richmond, VA) was used to transfer 16 nL of compounds (consisting of 7-plates in qHTS format, final concentration range 18.3 nM to 114 uM) or control DA3003 (final concentration range 1.22 nM to 40 uM).\n3. 15 min. incubation at room temperature protected from light.\n4. 1 uL of DTT (prepared fresh; final concentration 250 uM) was dispensed for a final assay volume of 4 uL.\n5. Plates were centrifuged (121xg, 15 seconds) and incubated for 30 minutes at room temperature protected from light.\n6. Samples were read for fluorescence (Ex/Em = 525(20)/598(25) nm) on a ViewLux CCD imager (PerkinElmer). Data were normalized to DMSO (0% activity) and DA3003 (10 uM final concentration; 100% activity) and the resulting percent inhibition data were fitted to a 4-parameter Hill equation using NCATS in-house software.", "values": [{"molecule": "C=C1CC[C@@H]2[C@](C)(CO)[C@H](O)CC[C@@]2(C)[C@@H]1C/C=C1/C(=O)OC[C@@H]1O", "redox activity (% of DA3003)": "-7.01%"}, {"molecule": "CC[C@@H](C)[C@H]1C(=O)O[C@H](C(C)C)C(=O)N(C)[C@@H](C(C)C)C(=O)O[C@H](C(C)C)C(=O)N(C)[C@@H](C(C)C)C(=O)O[C@H](CC(C)C)C(=O)N1C", "redox activity (% of DA3003)": "2.6% [at 25.6 µM]"}, {"molecule": "COc1cccc(CNC(=O)Nc2nc(-c3ccncc3)cs2)c1", "redox activity (% of DA3003)": "-1.78%"}, {"molecule": "C=C(C)C(=O)OC1[C@@H]2C(=C)C(=O)O[C@@H]2C[C@@H](C)[C@@H]2C=CC(=O)[C@@]12C", "note": "(stereo not given in full)", "redox activity (% of DA3003)": "10%"}, {"molecule": "COc1ccc(-c2c(C)c(C(=O)NN3CCCCC3)nn2-c2ccc(Cl)cc2Cl)cc1", "redox activity (% of DA3003)": "2.55%"}, {"molecule": "C[C@H](NC(=O)C(C)(C)Oc1ccc(C(F)(F)F)cn1)[C@@H](Cc1ccc(Cl)cc1)c1cccc(C#N)c1", "redox activity (% of DA3003)": "3.8%"}, {"molecule": "CC(C)CCC[C@@H](C)[C@H]1CC[C@H]2[C@@H]3CC=C4C[C@@H](OC(=O)NCCN(C)C)CC[C@]4(C)[C@H]3CC[C@]12C", "redox activity (% of DA3003)": "17.3%"}, {"molecule": "COc1ccc(CNC(=O)Nc2ncc([N+](=O)[O-])s2)cc1", "redox activity (% of DA3003)": "-10.7%"}, {"molecule": "N#Cc1ccc(-c2ccc(NC(=O)Nc3ccc(-c4ccnc5nc[nH]c45)cc3)cc2)cc1", "redox activity (% of DA3003)": "-1.83%"}, {"molecule": "C=C(C(=O)O)C1CC2=C(C)C(=O)CC2C(C)CC1O", "note": "(stereo not given)", "redox activity (% of DA3003)": "1.94%"}, {"molecule": "COc1ccc(-c2nc(-c3cc(C(F)(F)F)cc(C(F)(F)F)c3)n(Cc3ccc(C(N)=O)cc3)c2-c2ccc(OC)cc2)cc1", "redox activity (% of DA3003)": "-0.341%"}, {"molecule": "OC(CNCCc1c[nH]c2ccccc12)Cn1c2ccccc2c2ccccc21", "note": "(stereo not given)", "redox activity (% of DA3003)": "-4.95%"}, {"molecule": "Fc1ccc(C2CCNC[C@H]2COc2ccc3c(c2)OCO3)cc1", "note": "(stereo not given in full)", "redox activity (% of DA3003)": "-5.85%"}, {"molecule": "CCC(=O)c1cc(-c2ccc(Cl)cc2)n(-c2ccc(S(N)(=O)=O)cc2)c1C", "redox activity (% of DA3003)": "1.35%"}, {"molecule": "COc1cc(O)c(C(=O)CCc2ccc(O)cc2)c(O[C@@H]2O[C@H](CO)[C@@H](O)[C@H](O)[C@H]2O)c1", "redox activity (% of DA3003)": "-5.91% [at 25.6 µM]"}, {"molecule": "CCOc1ccc(-c2nc(-c3cccc4c3CCC4NCCO)no2)cc1OCC", "note": "(stereo not given)", "redox activity (% of DA3003)": "-1.37%"}, {"molecule": "CC[C@H]1OC(=O)[C@H](C)[C@@H](O[C@H]2C[C@@](C)(OC)[C@@H](O)[C@H](C)O2)[C@H](C)[C@@H](O[C@@H]2O[C@H](C)C[C@H](N(C)C)[C@H]2O)[C@](C)(O)C[C@@H](C)/C(=N/OCOCCOC)[C@H](C)[C@@H](O)[C@]1(C)O", "redox activity (% of DA3003)": "1.39%"}, {"molecule": "C[C@@H](c1nc(-c2ccc(C#N)cc2)cs1)[C@](O)(Cn1cncn1)c1cc(F)ccc1F", "redox activity (% of DA3003)": "-1.69%"}, {"molecule": "C/C=C/C[C@@H](C)[C@@H](O)[C@H]1C(=O)N[C@@H](CC)C(=O)N(C)CC(=O)N(C)[C@@H](CC(C)C)C(=O)N[C@@H](C(C)C)C(=O)N(C)[C@@H](CC(C)C)C(=O)N[C@@H](C)C(=O)N[C@H](C)C(=O)N(C)[C@@H](CC(C)C)C(=O)N(C)[C@@H](CC(C)C)C(=O)N(C)[C@H](C(C)C)C(=O)N1C", "redox activity (% of DA3003)": "7.35% [at 25.6 µM]"}, {"molecule": "Cn1c(NC[C@@H](N)Cc2ccccc2)nc(-c2ccncc2)c(-c2ccc3ccccc3c2)c1=O", "redox activity (% of DA3003)": "8.99%"}, {"molecule": "CCC[C@@H](NC(=O)N1C(=O)C(CC)(CC)[C@@H]1Oc1ccc(C(=O)N2CCN(C)CC2)cc1)c1ccc2c(c1)OCO2", "redox activity (% of DA3003)": "2.86%"}, {"molecule": "C=C(C)C(=O)O[C@H]1[C@H]2C(=C)C(=O)O[C@@H]2C[C@@H](C)/C=C\\C(=O)[C@](C)(O)[C@@H]1OC(C)=O", "redox activity (% of DA3003)": "-3.02% [at 25.6 µM]"}, {"molecule": "CCCCC(=O)N(Cc1ccc(-c2ccccc2-c2nn[nH]n2)cc1)C(C(=O)O)C(C)C", "note": "(stereo not given)", "redox activity (% of DA3003)": "1.09%"}, {"molecule": "COc1ccc(NC(=O)N2CCc3c2ccc2ccccc32)cc1N1CCN(C)CC1", "redox activity (% of DA3003)": "3.84%"}, {"molecule": "Cc1ccn(-c2cc(Cl)ccc2[C@@H](Oc2cc(-c3ccc(C[C@H](N)C(=O)O)cc3)nc(N)n2)C(F)(F)F)n1", "redox activity (% of DA3003)": "5.52%"}, {"molecule": "CNc1nc(-c2ccc3c(N)n[nH]c3c2)cc(N2CC(C(=O)NC3CCCCC3)CCC2C)n1", "note": "(stereo not given)", "redox activity (% of DA3003)": "-6.49%"}, {"molecule": "N#Cc1c[nH]c2c(C(=O)N3CCN(CCc4ccc(F)cc4)CC3)cccc12", "redox activity (% of DA3003)": "11.3%"}, {"molecule": "CCOc1cc(CNC2CCCC2)cc(Cl)c1OCc1ccc(Cl)cc1", "redox activity (% of DA3003)": "13.5%"}, {"molecule": "Nc1nc(NCC2CCC(CNS(=O)(=O)c3cccc4ccccc34)CC2)nc2ccccc12", "note": "(stereo not given)", "redox activity (% of DA3003)": "-5.56%"}, {"molecule": "COc1ccc2c(c1)C[C@H](C(=O)Nc1ccc(-c3cn[nH]c3)cc1OCCN(C)C)CO2", "redox activity (% of DA3003)": "-10.4%"}, {"molecule": "C/C=C(/COC(=O)/C(C)=C/C)C(=O)OC/C=C/c1ccc(OC)cc1", "redox activity (% of DA3003)": "-0.183%"}, {"molecule": "C=C1C(=O)O[C@H]2[C@H]1[C@@H](OC(=O)/C(C)=C\\C)C[C@]1(C)O[C@@H]1[C@H]1O[C@H]1C(=C)[C@H]2O", "redox activity (% of DA3003)": "6.07%"}, {"molecule": "C[C@@H](O[C@H]1OCCN(Cc2n[nH]nc2CN(C)C)[C@H]1c1ccc(F)cc1)c1cc(C(F)(F)F)cc(C(F)(F)F)c1", "redox activity (% of DA3003)": "-4.74%"}, {"molecule": "COc1c(N2CC3CCCNC3C2)c(F)cc2c(=O)c(C(=O)O)cn(C3CC3)c12", "note": "(stereo not given)", "redox activity (% of DA3003)": "-0.802%"}, {"molecule": "COc1cccc(NC[C@@H](O)Cn2c3ccc(Br)cc3c3cc(Br)ccc32)c1", "redox activity (% of DA3003)": "-1.84%"}, {"molecule": "CCOC(=O)c1cnn(-c2ccc(NC(=O)C(Cl)=C(Cl)Cl)cc2)c1C(F)(F)F", "redox activity (% of DA3003)": "-5.03%"}, {"molecule": "COc1cc(-c2cc(-c3ccc(N4CCNCC4)cc3)cnc2C)cc(OC)c1OC", "redox activity (% of DA3003)": "-6.19%"}, {"molecule": "O=C(CCCCCCC(=O)Nc1ccc(C2OC(CSc3nc(-c4ccccc4)c(-c4ccccc4)o3)CC(c3ccc(CO)cc3)O2)cc1)NO", "note": "(stereo not given)", "redox activity (% of DA3003)": "7.41%"}, {"molecule": "NC(=Nc1ccc(CCNCc2cccc(Cl)c2)cc1)c1cccs1", "redox activity (% of DA3003)": "-4.7%"}, {"molecule": "Cc1cc2nc(NCCCO)n(CC(=O)c3cc(C(C)(C)C)c(O)c(C(C)(C)C)c3)c2cc1C", "redox activity (% of DA3003)": "2.89%"}]}]}
